According to PubChem BioAssay:
“And” between values parts separate entries of the source, which are not always exact repeats. Identical values can stand only once. The source made the active and inactive calls.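 The calls were made as follows, unless noted: active = z-score of at least 1.8 in each of two replicates, scored against plate mean and spread of sample wells; inactive = the rest.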

Assays:
[1] = stimulators of nuclear beta-catenin in C2C12, primary screen, imaging, WNT3A-conditioned medium, mouse C2C12, NPC library (AID 1117326; in the data active = nuclear beta-catenin stimulation mostly above about 4.2%, no sharp cut-off; inactive = mostly below about 10%); conditions: stronger effect = higher value
[2] = stimulators of insulin release from INS-1E, primary screen, cell-based, 5 mM glucose, NPC library (AID 1117329;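 active = compound raises insulin release from rat beta cells at 5 mM glucose, no numeric limit stated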); conditions: rat INS-1E insulin secretion, at 10 µM, stronger effect = higher value
[3] = growth inhibition of GSK3B-pretreated HCT116 cells – cell-based, CellTiter-Glo, 0.2 to 20 µM (AID 1117336;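 active = compounds lowering colon cancer cell viability after pretreatment blocking the GSK3B kinase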); conditions: HCT116 viability after GSK3B inhibitor, at 20 µM, stronger effect = higher value
[4] = inhibition of endothelial tube formation, primary screen, imaging, VEGF stimulated, CD31 staining, tube area, NPC library (AID 1117340;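 active = compound that reduces growth-factor-driven endothelial tube area in a mixed cell culture, no cutoff stated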); conditions: VEGF-stimulated ADSC/ECFC co-culture, at 10 µM, stronger effect = higher value
[5] = glucagon-like peptide 1 release enhancers, primary assay, NCI-H716 cell line, NPC library (AID 1117341;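 active = compound raises GLP1 secretion from the human gut endocrine cells, with no numeric limit stated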); conditions: NCI-H716 cells, at 10 µM, stronger effect = higher value
[6] = HCT116 colon cancer cell growth inhibition, primary screen, CellTiter-Glo luminescence, NPC library (AID 1117342;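 active = compounds that lower survival of HCT116 colon cancer cells in the luminescence readout, no numeric limit stated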); conditions: at 20 µM (top of the series)
[7] = CellTiter-Glo luminescent readout of SW480 viability loss, NPC library primary (AID 1117343;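 active = compounds that lower viability of the colon cancer cells in the luminescence readout, with no numeric limit stated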); conditions: CellTiter-Glo luminescence; at 20 µM (top of the series)
[8] = decreased DLD-1 cellular survival, CellTiter-Glo luminescent readout, NPC compound collection, primary HTS (AID 1117346;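 active = compounds that lower survival of DLD-1 colon cancer cells in the luminescence readout, no cutoff given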); conditions: DLD-1 viability, CellTiter-Glo luminescence; at 20 µM (top of the series)
[9] = differential killing of epithelial or mesenchymal cells, primary screen, imaging, PC-3E GFP, TEM4-18 mCherry, co-culture (AID 1345086;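 active = compounds killing one labelled cell type while sparing the other, by normalised counts and ratio limits, not self-fluorescent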;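 as to all read-outs here: cells exposed to compound for 72 h before imaging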;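 as to red/green cell ratio (normalised): normalised mesenchymal count divided by normalised epithelial count so high means epithelial killing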); conditions: imaging cell counts, at 1 µM; for red/green cell ratio (normalised): actives lie on both sides
[10] = test system: Aerobactin synthetase IucA (Klebsiella pneumoniae hvKP1); experiment: Biochemical IucA enzyme inhibition primary screen of the Spectrum library (AID 1346200; call rule not given here;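 also: 100% = wells without compound and 0% = wells lacking enzyme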); conditions: malachite green pyrophosphate, A620, at 8 µM, stronger effect = lower value
[11] = test system: Aerobactin synthetase IucA (Klebsiella pneumoniae, hypervirulent); experiment: IucA enzyme inhibition, biochemical, LOPAC library, absorbance readout (AID 1346212; call rule not given here;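 also: 100% = no compound wells and 0% = no enzyme wells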); conditions: IucA enzyme assay, absorbance (OD) readout; stronger effect = lower value;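 tested at 8 µM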
[12] = sensitizers of A549 cells to miR-34 induction, primary screen, imaging, A549 dox-inducible miR-34, nuclei and caspase counts (AID 1347080;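 active = compounds whose cell count with miR-34 switched on is under 0.7 times the count with it off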); conditions: A549 miR-34 inducible, Hoechst nuclei count, 48 h
[13] = molecular target: NAD(+) hydrolase SARM1 (Homo sapiens) (UniProt Q6SZW1); experiment: SARM1 TIR NADase inhibitors, cell lysate, NAD-Glo luminescence (AID 1508614;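 active = compound whose remaining NAD level is above about 45 nM, limit read from the data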;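 also: higher remaining NAD means stronger inhibition of SARM1 NADase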); conditions: SAM-TIR HEK293T lysate NADase, at 1 µM, stronger effect = higher value
NAD(+) hydrolase SARM1 (Homo sapiens), sequence (Q6SZW1 whole entry, looked up): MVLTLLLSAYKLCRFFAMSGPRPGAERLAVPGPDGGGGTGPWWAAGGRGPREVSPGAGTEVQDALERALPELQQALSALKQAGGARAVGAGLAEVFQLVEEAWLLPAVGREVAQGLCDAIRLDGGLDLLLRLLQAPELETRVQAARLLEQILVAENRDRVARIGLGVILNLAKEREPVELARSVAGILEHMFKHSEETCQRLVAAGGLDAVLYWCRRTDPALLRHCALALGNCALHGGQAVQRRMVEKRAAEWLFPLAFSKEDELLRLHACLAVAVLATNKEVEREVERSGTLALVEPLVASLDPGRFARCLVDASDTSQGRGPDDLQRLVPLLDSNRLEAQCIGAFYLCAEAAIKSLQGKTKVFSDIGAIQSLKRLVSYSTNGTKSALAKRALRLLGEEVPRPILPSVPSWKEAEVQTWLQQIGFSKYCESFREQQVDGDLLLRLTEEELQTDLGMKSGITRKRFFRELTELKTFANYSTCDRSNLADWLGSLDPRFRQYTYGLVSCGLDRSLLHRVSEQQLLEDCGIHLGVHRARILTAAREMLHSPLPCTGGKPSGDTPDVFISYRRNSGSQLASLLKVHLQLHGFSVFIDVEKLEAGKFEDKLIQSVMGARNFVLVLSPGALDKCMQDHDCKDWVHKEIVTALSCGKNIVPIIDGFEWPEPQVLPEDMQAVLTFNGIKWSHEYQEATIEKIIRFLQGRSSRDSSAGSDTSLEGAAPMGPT

[14] = viability rescue of complex I mutant cybrids, primary screen, cell-based, galactose medium, ATP luminescence (AID 1645843); conditions: complex I mutant cybrid cells, 72 h, stronger effect = higher value;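 also: positive z means more ATP and so rescue of galactose-driven cybrid death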
[15] = survival rescue of mitochondrial mutant cells in low glucose, primary screen, MELAS cybrids, Rieske KO mouse fibroblasts, CellTiter-Glo (AID 1508586;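 active = mean z-score across replicates of 1.96 or higher in either the MELAS or the Rieske mutant cell line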;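 also: z relative to plate mean and SD of compound and empty wells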)
[16] = molecular target: 6-phosphogluconate dehydrogenase, decarboxylating (Homo sapiens) (UniProt P52209); experiment: 6PGD enzyme inhibitors, primary screen, biochemical, human, recombinant enzyme, NADPH absorbance (AID 1159550;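 active = at least 20% inhibition of 6-phosphogluconate dehydrogenase activity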); conditions: recombinant 6PGD, NADPH absorbance 341 nm; at 10 µM; stronger effect = higher value
6-phosphogluconate dehydrogenase, decarboxylating (Homo sapiens), sequence (P52209 whole entry, looked up): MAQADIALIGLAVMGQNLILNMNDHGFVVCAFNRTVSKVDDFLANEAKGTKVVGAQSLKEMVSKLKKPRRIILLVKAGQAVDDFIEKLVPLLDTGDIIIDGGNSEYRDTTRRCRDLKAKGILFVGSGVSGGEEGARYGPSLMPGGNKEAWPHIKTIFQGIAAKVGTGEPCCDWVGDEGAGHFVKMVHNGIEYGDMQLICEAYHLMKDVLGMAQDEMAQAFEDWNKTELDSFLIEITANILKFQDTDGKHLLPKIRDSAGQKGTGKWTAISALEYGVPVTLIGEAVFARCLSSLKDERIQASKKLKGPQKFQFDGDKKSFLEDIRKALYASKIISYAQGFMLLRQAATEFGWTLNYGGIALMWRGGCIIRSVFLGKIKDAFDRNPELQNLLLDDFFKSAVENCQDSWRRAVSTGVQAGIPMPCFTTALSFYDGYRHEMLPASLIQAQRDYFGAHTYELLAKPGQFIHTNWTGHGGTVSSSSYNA

[17] = hESC survival regulators, cell-based (AID 493140; call rule not given here;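 also: cells exposed to compounds for four days before counting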); conditions: human embryonic stem cell survival screen; stronger effect = higher value
[18] = molecular target: Mitogen-activated protein kinase 7 (Homo sapiens) (UniProt Q13164); experiment: ERK5 transactivation activators in reporter cells, primary screen, cell-based, HTS (AID 1508626;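 active = luciferase signal above three times the same-plate solvent-only control wells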;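 also: luciferase driven by Gal4-ERK5 fusion binding five Gal4 sites before minimal TATA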); conditions: HeLa Gal4-ERK5 transactivation, 18 h, at 5 µM, stronger effect = higher value
Mitogen-activated protein kinase 7 (Homo sapiens), sequence (Q13164 whole entry, looked up, the tested form may be a part): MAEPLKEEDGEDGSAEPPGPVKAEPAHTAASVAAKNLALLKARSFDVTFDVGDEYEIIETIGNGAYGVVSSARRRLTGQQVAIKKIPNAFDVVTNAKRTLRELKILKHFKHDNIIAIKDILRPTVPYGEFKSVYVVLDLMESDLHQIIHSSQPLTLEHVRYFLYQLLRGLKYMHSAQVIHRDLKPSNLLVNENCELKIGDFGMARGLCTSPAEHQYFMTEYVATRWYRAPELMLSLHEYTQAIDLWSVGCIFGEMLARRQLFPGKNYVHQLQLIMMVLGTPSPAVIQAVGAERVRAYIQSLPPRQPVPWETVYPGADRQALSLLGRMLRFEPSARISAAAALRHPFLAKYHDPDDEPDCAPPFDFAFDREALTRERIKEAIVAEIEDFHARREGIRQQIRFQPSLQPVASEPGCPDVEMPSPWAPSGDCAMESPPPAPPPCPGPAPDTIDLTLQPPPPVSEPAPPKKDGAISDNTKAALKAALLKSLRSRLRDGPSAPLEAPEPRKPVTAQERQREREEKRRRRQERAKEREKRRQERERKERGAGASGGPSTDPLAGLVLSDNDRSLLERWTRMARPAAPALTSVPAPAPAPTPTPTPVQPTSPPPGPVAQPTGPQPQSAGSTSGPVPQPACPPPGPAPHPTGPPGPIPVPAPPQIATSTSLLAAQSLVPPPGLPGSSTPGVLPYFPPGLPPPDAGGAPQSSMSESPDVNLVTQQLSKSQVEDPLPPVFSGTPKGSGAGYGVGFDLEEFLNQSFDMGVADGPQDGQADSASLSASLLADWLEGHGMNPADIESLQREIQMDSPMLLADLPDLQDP

[19] = liver-stage malaria parasite growth inhibition, primary screen, cell-based, HepG2, luciferase luminescence, HepG2 viability (AID 624349; in the data active = parasite load remaining mostly below about 12%, no sharp cut-off; inactive = mostly above about 10%;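 also: 100% = mean of DMSO negative control wells on the same plate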); conditions: P. berghei liver stage in HepG2, luciferase luminescence, concentration not given here; parasite load remaining: stronger effect = lower value; viability: measured here: HepG2 viability without parasites
[20] = measured here: epithelial PC-3E GFP cell survival
[21] = measured here: mesenchymal TEM4-18 mCherry cell survival
[22] = measured here: total cells without miR-34 induction
[23] = MELAS cybrid survival, CellTiter-Glo 48 h, stronger effect = higher value
[24] = Rieske KO mouse fibroblast survival, CellTiter-Glo 72 h
[25] = measured here: relative caspase fold change +Dox/-Dox
[26] = measured here: total cells with miR-34 induction, stronger effect = lower value

NN=C(N)N
1.02 and 1.25: normalised cell number [9, 20]
inactive: nuclear beta-catenin stimulation ([1]; at 10 µM) 0.8% | insulin secretion stimulation [2] 1.9% | viability decrease [3] -34.7% | tube area decrease [4] -0.5% | GLP1 secretion stimulation [5] -3.5% | inhibition of viability [6] 0.63% | viability decrease (inhibition) [7] 20.2% | viability decrease (inhibition) [8] -6% | red/green cell ratio (normalised) ([9]; counts scaled to control wells, 1 = unselective) 0.96 and 0.91 | activity remaining [10] 107% | remaining activity [11] 111% and 119% | remaining NAD [13] 10 nM | z-score [14] 0.575 and 0.155 and 0.34
10500 and 9550 and 9270: cell count [12, 22]
0.98 and 1.14: normalised cell number [9, 21]
6.5%: nuclear beta-catenin stimulation ([1]; stimulation, at 2 µM)

c1ccc(N2CCNCC2)cc1
inactive: nuclear beta-catenin stimulation ([1]; at 10 µM) 0.1% | insulin secretion stimulation [2] 3.1% | viability decrease [3] 3.7% | tube area decrease [4] -2.6% | GLP1 secretion stimulation [5] -0.5% | inhibition of viability [6] 10.5% | viability decrease (inhibition) [7] 0.3% | viability decrease (inhibition) [8] -5.9% | red/green cell ratio (normalised) [9] 1.17
-0.6%: nuclear beta-catenin stimulation ([1]; stimulation, at 2 µM)
0.95: normalised cell number [9, 20]
1.12: normalised cell number [9, 21]

CC[C@@H](CO)NC(=O)[C@@H]1C=C2c3cccc4c3c(cn4C)C[C@H]2N(C)C1
0.95: normalised cell number [9, 21]
-1.27: z-score [15, 24]
inactive: nuclear beta-catenin stimulation ([1]; at 10 µM) 3.3% | insulin secretion stimulation [2] 2.6% | viability decrease [3] 1% | tube area decrease [4] -1.8% | GLP1 secretion stimulation [5] 0.1% | inhibition of viability [6] 9.4% | viability decrease (inhibition) [7] 16% | viability decrease (inhibition) [8] 5.6% | red/green cell ratio (normalised) [9] 0.99 | remaining activity [11] 112% | z-score [15, 23] -0.563 | remaining NAD [13] 10 nM | z-score [14] 0.19 and -0.69 and -0.15
0.96: normalised cell number [9, 20]
1.1%: nuclear beta-catenin stimulation ([1]; stimulation, at 2 µM)

CN[C@@H](C)[C@H](O)c1ccccc1
0.6%: nuclear beta-catenin stimulation ([1]; stimulation, at 2 µM)
inactive: nuclear beta-catenin stimulation ([1]; at 10 µM) 1.4% | insulin secretion stimulation [2] 0% | viability decrease [3] -2.5% | tube area decrease [4] -1.6% | GLP1 secretion stimulation [5] 0.8% | inhibition of viability [6] -12.5% | viability decrease (inhibition) [7] 5.5% | viability decrease (inhibition) [8] -4.6% | inhibition [16] 16.5%

CC(C)c1cccc(C(C)C)c1O
inactive: survival [17] 5.17 | nuclear beta-catenin stimulation ([1]; at 10 µM) 1.6% | insulin secretion stimulation [2] 0.6% | tube area decrease [4] 31% | GLP1 secretion stimulation [5] -1.8% | red/green cell ratio (normalised) [9] 1.01 | activity remaining [10] 114% | remaining activity [11] 108% | z-score [15, 23] 0.836 and -0.252 | remaining NAD [13] 10 nM | luciferase signal [18] 40 AU | z-score [14] 0.08 and -0.35 and 0.505
-0.371 and -1.34: z-score [15, 24]
active: viability decrease [3] 83.9% | inhibition of viability [6] 88.2% | viability decrease (inhibition) [7] 102% | viability decrease (inhibition) [8] 100%
1.17: normalised cell number [9, 20] | normalised cell number [9, 21]
2.2%: nuclear beta-catenin stimulation ([1]; stimulation, at 2 µM)

Nc1ccc([As](=O)(O)O)cc1
0.8%: nuclear beta-catenin stimulation ([1]; stimulation, at 2 µM)
1.12: normalised cell number [9, 20]
inactive: parasite load remaining [19] 57.3% | nuclear beta-catenin stimulation ([1]; at 10 µM) 1.1% | insulin secretion stimulation [2] -1.7% | viability decrease [3] -4.2% | tube area decrease [4] -12.5% | GLP1 secretion stimulation [5] 0.9% | inhibition of viability [6] 26% | viability decrease (inhibition) [7] 2.1% | viability decrease (inhibition) [8] -7.6% | red/green cell ratio (normalised) [9] 0.96 | activity remaining [10] 117% | fold change ([12]; stronger effect = lower value) 0.904 | remaining NAD [13] 10 nM | luciferase signal [18] 48 AU
124%: viability [19]
1.07: normalised cell number [9, 21]
4.85: fold change [12, 25]
12200: cell count [12, 26]
13500: cell count [12, 22]

NP(N)(=O)NC(=O)c1ccc(F)cc1
0.9%: nuclear beta-catenin stimulation ([1]; stimulation, at 2 µM)
0.92: normalised cell number [9, 20]
0.91: normalised cell number [9, 21]
9600 and 8990: cell count [12, 22]
0.958 and 0.851: fold change [12, 25]
8980 and 8200: cell count [12, 26]
inactive: nuclear beta-catenin stimulation ([1]; at 10 µM) 0.1% | insulin secretion stimulation [2] -0.7% | viability decrease [3] -1.25% | tube area decrease [4] -20.9% | GLP1 secretion stimulation [5] 1.1% | inhibition of viability [6] -0.3% | viability decrease (inhibition) [7] 31.5% | viability decrease (inhibition) [8] 6.6% | red/green cell ratio (normalised) [9] 0.99 | fold change ([12]; stronger effect = lower value) 0.935 and 0.913 | remaining NAD [13] 10 nM | z-score [14] -0.31

C#CCN(C)[C@H](C)Cc1ccccc1
-0.0749 and -0.112: z-score [15, 24]
0.7%: nuclear beta-catenin stimulation ([1]; stimulation, at 2 µM)
inactive: survival [17] 12.8 | nuclear beta-catenin stimulation ([1]; at 10 µM) -2% | insulin secretion stimulation [2] 1.2% | viability decrease [3] 1.9% | tube area decrease [4] -3.8% | GLP1 secretion stimulation [5] 1.9% | inhibition of viability [6] 6.37% | viability decrease (inhibition) [7] 10.9% | viability decrease (inhibition) [8] 8.8% | z-score [15, 23] -1.17 and -0.00892 | remaining NAD [13] 10 nM | z-score [14] 1.24 and 0.63

CN1C(=O)COc2c(C(=O)NC3CN4CCC3CC4)cc(Cl)cc21 (stereo not given)
75.1%: viability [19]
10100: cell count [12, 22]
3.8%: nuclear beta-catenin stimulation ([1]; stimulation, at 2 µM)
1.27: fold change [12, 25]
inactive: parasite load remaining [19] 118% | nuclear beta-catenin stimulation ([1]; at 10 µM) 3.8% | insulin secretion stimulation [2] 1.3% | viability decrease [3] -9.5% | tube area decrease [4] -0.8% | GLP1 secretion stimulation [5] 0% | inhibition of viability [6] 5.23% | viability decrease (inhibition) [7] 18.3% | viability decrease (inhibition) [8] -7.8% | fold change ([12]; stronger effect = lower value) 0.858 | z-score [14] 0.255
8690: cell count [12, 26]

Oc1cccc2cccnc12
inactive: parasite load remaining [19] 64.5% and 25.4% | nuclear beta-catenin stimulation ([1]; at 10 µM) 6.4% | insulin secretion stimulation [2] -1% | viability decrease [3] -3.1% | tube area decrease [4] -4.7% | inhibition of viability [6] 8.1% | red/green cell ratio (normalised) [9] 1.03 | activity remaining [10] 111% | fold change ([12]; stronger effect = lower value) 0.857 | remaining NAD [13] 10 nM
0.9: normalised cell number [9, 20]
active: GLP1 secretion stimulation [5] 81.5% | viability decrease (inhibition) [7] 68.4% | viability decrease (inhibition) [8] 53.9%
0.8%: nuclear beta-catenin stimulation ([1]; stimulation, at 2 µM)
8140: cell count [12, 26]
0.93: normalised cell number [9, 21]
9500: cell count [12, 22]
0.864: fold change [12, 25]
53.5% and 57.1%: viability [19]
